Compound activity deposited in PubChem BioAssay by National Center for Advancing Translational Sciences (NCATS).
RECQ1 inh-1: inhibitors of human RECQ1 DNA helicase; 0.54% of 240,000 active; Potency, µM (top dose mostly 57.3 µM), without a hit: top-dose activity, negative = inhibition, hits mostly inhibitors; RECQ1 DNA unwinding, red fluorescence kinetic read;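 further: plate controls were vehicle for no effect and no enzyme for full effect; nearly all actives have a fitted effect of over 30% in size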
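50 nM RECQ1T1 preincubated 15 min with compound in Tris pH 8.0 buffer with MgCl2, DTT, Tween-20 and 2.5 ug/ml poly(dI-dC); started with 200 nM TAMRA/BHQ-2 forked duplex and 2 mM ATP. Unwinding read as fluorescence (525/598 nm), two reads 2 h apart.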
APE1 inh-1: APE1 (human) endonuclease inhibition | P27695 | recombinant APE1, TAMRA/BHQ-2 abasic DNA cleavage fluorescence | Potency, µM (titrated, usually from 65.8 µM), for the others: at the top dose activity change, negative = inhibition, usual class: inhibitors | 0.35% of 350,000 active;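 further: plate controls were vehicle for no effect and reference inhibitor for full effect; nearly all actives have a fitted effect of over 55% in size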
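Compound pre-exposure to 0.75 nM APE1, 15 min at ambient temperature. Reaction initiated with 50 nM TAMRA/BHQ-2 THF substrate, read immediately in kinetic mode, 525 nm excitation, 598 nm emission.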
RGS4 inh: inhibitors of human regulator of G protein signaling 4; Transcreener GDP fluorescence polarization, RGS4-accelerated GTP hydrolysis; Potency, µM (doses to about 114 µM), for inactives: at the top dose activity change, negative = inhibition, most hits filed as inhibitors; 0.039% of 390,000 active; AID 504845; further: nearly all actives have a fitted effect of over 75% in size
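MLSMR compounds (23 nl, pin-transferred) preincubated 10 min at room temperature with a 500nM (2x) first reagent, then RGS4 at 900nM (2x) plus Transcreener GDP mix added; fluorescence polarization (620/688 nm) read before and after 90 min at 30 °C.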
TDP1 block: TDP1 (human) enzyme inhibition. Q9NUW8. 0.28% of 350,000 active. Potency, µM (series often up to 130 µM), inactives show at the top dose activity change, negative = inhibition, most hits filed as inhibitors. recombinant TDP1, AlphaScreen DNA substrate cleavage; further: nearly all actives have a fitted effect of over 40% in size
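Recombinant human Tdp1 (E. coli-expressed, 1 nM final) preincubated with compounds 15 min at room temperature, then 5'-biotin/3'-phosphotyrosine-FITC DNA substrate (15 nM final) added for 5 min. AlphaScreen beads (10 ug/ml final) added 10 min; cleavage lowers signal.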
GCN5L2 inh: blocks human GCN5L2 histone acetyltransferase. AID 504327. GCN5L2 HAT assay, ThioGlo1 CoA-SH fluorescence. Q92830. 0.21% of 390,000 active. Potency, µM (top dose mostly 58.9 µM), for inactives: at the highest dose activity change, negative = inhibition, hits mostly inhibitors
Target sequence (Q92830 whole entry, looked up): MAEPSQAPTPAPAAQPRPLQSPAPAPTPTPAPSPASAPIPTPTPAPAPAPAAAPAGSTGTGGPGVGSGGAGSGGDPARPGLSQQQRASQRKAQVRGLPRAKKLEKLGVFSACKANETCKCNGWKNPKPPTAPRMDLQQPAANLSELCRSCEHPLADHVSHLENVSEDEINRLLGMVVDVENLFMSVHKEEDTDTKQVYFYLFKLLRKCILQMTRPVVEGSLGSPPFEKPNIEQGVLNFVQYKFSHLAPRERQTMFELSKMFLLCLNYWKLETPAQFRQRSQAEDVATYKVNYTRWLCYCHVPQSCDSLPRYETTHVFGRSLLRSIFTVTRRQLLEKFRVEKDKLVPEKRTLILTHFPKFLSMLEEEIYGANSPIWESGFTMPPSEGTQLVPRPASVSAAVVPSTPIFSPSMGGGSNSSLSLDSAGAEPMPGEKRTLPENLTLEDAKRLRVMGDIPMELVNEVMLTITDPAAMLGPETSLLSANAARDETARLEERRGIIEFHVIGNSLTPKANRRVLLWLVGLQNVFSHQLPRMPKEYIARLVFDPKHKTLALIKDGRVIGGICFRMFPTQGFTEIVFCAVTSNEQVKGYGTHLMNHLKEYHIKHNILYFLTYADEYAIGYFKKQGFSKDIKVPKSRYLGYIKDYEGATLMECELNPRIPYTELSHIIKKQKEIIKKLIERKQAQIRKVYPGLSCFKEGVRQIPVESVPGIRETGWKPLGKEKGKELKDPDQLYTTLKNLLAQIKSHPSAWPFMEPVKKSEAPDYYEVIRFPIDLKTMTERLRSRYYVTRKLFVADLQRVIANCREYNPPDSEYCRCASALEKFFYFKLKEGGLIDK
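qHTS, 1536-well. 20nM enzyme, pH 7.5 HEPES/EDTA/Tween-20 buffer; 15 min compound preinc., RT. Start: 75uM H3(1-25), 70uM AcCoA, 50uM ThioGlo1. Read Ex340/Em540 at t=0 (autofluorescence flag) and t=20 min.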
BLM inh-1: Bloom syndrome helicase (human) inhibition. recombinant BLM DNA unwinding, fluorescence dequenching. Potency, µM (titrated, usually from 56.1 µM), for the others: top-dose activity change, negative = inhibition, usual class: inhibitors. 0.2% of 350,000 active;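 further: plate controls were vehicle for no effect and no enzyme for full effect; nearly all actives have a fitted effect of over 35% in size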
DNA dye displace: DNA dye displacement counter-screen activity; 7% of 480 active; Potency, µM (series often up to 28.5 µM), for inactives: at the top dose activity change, negative = inhibition, hits mostly inhibitors; DNA fluorescent dye displacement counterscreen, fluorescence; AID 2564; shares compounds with APE1 inh-1;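 further: loss of thiazole orange fluorescence as the dye is displaced from duplex DNA; 0% = ThO with dsDNA and no compound and -100% = ThO without dsDNA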
Endo IV inh: blocks E. coli endonuclease IV DNA cleavage; shares compounds with APE1 inh-1; E. coli Endo IV, fluorogenic AP-site DNA cleavage; Potency, µM (titrated, usually from 27.1 µM), for the others: at the top dose activity change, negative = inhibition, hits mostly inhibitors; 4% of 560 active; AID 2565;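 further: plate controls were uninhibited enzyme wells for no effect and no enzyme buffer wells for full effect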
APE1 inh-2: APE1 (human) endonuclease inhibition, confirmation; AID 2572; 44% of 750 active; shares compounds with APE1 inh-1; Potency, µM (top dose mostly 57.1 µM), for inactives: at the highest dose activity change, negative = inhibition, usual class: inhibitors; purified APE1, fluorogenic abasic-site DNA cleavage; further: nearly all actives have a fitted effect of over 30% in size
APE1 FP inh: displaces DNA from human APE1 in FP assay | shares compounds with APE1 inh-1 | APE1 binding to TAMRA-labelled double-stranded DNA, fluorescence polarization displacement | Potency, µM (doses to about 28.5 µM), for inactives: at the top dose activity, negative = inhibition, actives largely listed as inhibitors | 7% of 480 active | AID 2573
BLM inh-2: confirmation of inhibitors of human Bloom syndrome helicase BLM; Potency, µM, inactives show max response, negative = inhibition, most hits filed as inhibitors; 40% of 220 active; shares compounds with BLM inh-1; BLM DNA unwinding, fluorescence quenching, biochemical;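 further: strand separation dequenches TAMRA so unwinding raises red fluorescence; series mostly up to about 69 µM; nearly all actives have a fitted effect of over 45% in size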
RECQ1 inh conf: confirmation of human RECQ1 helicase inhibitors | shares compounds with RECQ1 inh-1 | RECQ1 helicase DNA unwinding, fluorescence | Potency, µM (top dose mostly 229 µM), without a hit: at the highest dose activity change, negative = inhibition, usual class: inhibitors | 28% of 610 active; further: nearly all actives have a fitted effect of over 45% in size
ADP FP counter: counter-screen for RECQ1 inhibitors: ADP displacement; shares compounds with RECQ1 inh-1; ADP fluorescence polarization displacement counterscreen; Potency, µM (series often up to 228 µM), for the others: top-dose activity change, negative = inhibition, usual class: inhibitors; 27% of 530 active; AID 2711; further: nearly all actives have a fitted effect of over 45% in size
RECQ1 inh-2: blocks human RECQ1 DNA unwinding | shares compounds with RECQ1 inh-1 | recombinant RECQ1 DNA unwinding, red fluorescence | Potency, µM (top dose mostly 119 µM), for the others: top-dose activity, negative = inhibition, hits mostly inhibitors | 15% of 1,100 active | AID 504841; further: nearly all actives have a fitted effect of over 50% in size
* = called active by the depositor; [ ] = dose if it differs, or a comment. Most compounds without a hit are left out; they make up all but 0.87% or so of the library. The call rests on the fitted dose curve; in most records, active means well fitted curve in the direction sought with a large enough effect; inconclusive means small, poorly fitted or top-dose-only effect, or another doubt; inactive means no such curve, though single readings can be large; an effect the other way counts as inactive or inconclusive. Unless noted, on the % scale 0 is the no-effect control and ±100 the full control effect; potency means the concentration at half of the fitted maximal effect.

How did O=C(CSc1nnc(-c2ccccc2)c(-c2ccccc2)n1)NCc1ccco1 do in these assays?
RECQ1 inh-1: -1%; APE1 inh-1: 3%; RGS4 inh: -30%[56.9 µM]; TDP1 block: 12%[56.1 µM]; GCN5L2 inh: -3%; BLM inh-1: -3%

How did CCC(C)C(NC(=O)C(Cc1ccc(O)cc1)NC(=O)C(N)C(C)C)C(=O)NC(Cc1cnc[nH]1)C(=O)N1CCCC1C(=O)NC(Cc1ccccc1)C(=O)O (stereo not drawn) do in these assays?
RECQ1 inh-1: -7%; APE1 inh-1: inconclusive; TDP1 block: 5%; GCN5L2 inh: 2%; BLM inh-1: -9%

What do the screens show for `COc1ccccc1/C=c1\sc2nc(-c3ccco3)nn2c1=O`?
RECQ1 inh-1: inconclusive; APE1 inh-1: inconclusive; RGS4 inh: -51%; GCN5L2 inh: inconclusive; BLM inh-1: -29%; DNA dye displace: -7%; Endo IV inh: -1%; APE1 inh-2: 5µM*; APE1 FP inh: inconclusive; RECQ1 inh-2: inconclusive

How did CCOC(=O)c1[nH]c2c(c1C)C(=O)CC(c1ccco1)C2 (stereo not drawn) do in these assays?
RECQ1 inh-1: inconclusive; APE1 inh-1: inconclusive; RGS4 inh: inconclusive; TDP1 block: inconclusive; GCN5L2 inh: -18%; BLM inh-1: -25%

Results for Cc1cc(O)c(Oc2cc(C)cc(O)c2O)c(O)c1 ?
RECQ1 inh-1: 13µM*; APE1 inh-1: 10µM*; RGS4 inh: -27%; TDP1 block: 4%; GCN5L2 inh: -8%; BLM inh-1: -4%; DNA dye displace: 5%; Endo IV inh: 77%; APE1 inh-2: inconclusive; APE1 FP inh: 6%; RECQ1 inh-2: inconclusive

How did O=C(O)c1ccc(-c2c3nc(c(-c4ccc(C(=O)O)cc4)c4ccc([n-]4)c(-c4ccc(C(=O)O)cc4)c4nc(c(-c5ccc(C(=O)O)cc5)c5ccc2[n-]5)C=C4)C=C3)cc1.[Mn+3] do in these assays?
RECQ1 inh-1: -6%; APE1 inh-1: -1%; TDP1 block: 2%; GCN5L2 inh: inconclusive; BLM inh-1: -22%

How did O=C(c1coc(=O)c(Br)c1)N1CCC(C(O)(c2ccccc2)c2ccccc2)CC1 do in these assays?
RECQ1 inh-1: -17%; APE1 inh-1: 2%; RGS4 inh: -4%; TDP1 block: 0%; GCN5L2 inh: -7%; BLM inh-1: 4%

How did O=C1C=C(O)c2cccc(O)c2C1=O do in these assays?
RECQ1 inh-1: inconclusive; APE1 inh-1: inconclusive; RGS4 inh: -21%; GCN5L2 inh: inconclusive; BLM inh-1: 0%; DNA dye displace: -3%; Endo IV inh: -3%; APE1 inh-2: -4%[24.4 µM]; APE1 FP inh: 2%; RECQ1 inh-2: -11%

How did Cc1cc(NC(=O)Cc2cccs2)no1 do in these assays?
RECQ1 inh-1: 25µM*; APE1 inh-1: 28µM*; RGS4 inh: -54%; GCN5L2 inh: -14%; BLM inh-1: inconclusive; DNA dye displace: inconclusive; Endo IV inh: inconclusive; APE1 inh-2: 7.9µM*; APE1 FP inh: -85%; RECQ1 inh-2: inconclusive

Results for C=C(C)CCOC(=O)C(CC(=O)O)NCc1ccco1 (stereo not drawn) ?
RECQ1 inh-1: -5%; APE1 inh-1: inconclusive; RGS4 inh: 20%; GCN5L2 inh: -5%; BLM inh-1: -4%; APE1 inh-2: inconclusive

Results for Cc1c(NC(=O)C(C)OC(=O)CC2Sc3ccccc3NC2=O)c(=O)n(-c2ccccc2)n1C (stereo not drawn) ?
RECQ1 inh-1: -8%; APE1 inh-1: 17%; RGS4 inh: -15%; TDP1 block: 0%; GCN5L2 inh: -10%; BLM inh-1: -10%; RECQ1 inh conf: -2%; ADP FP counter: -12%

How did O=C1c2ccccc2-c2onc3ccc(NCc4ccco4)c1c23 do in these assays?
RECQ1 inh-1: 20µM*; APE1 inh-1: inconclusive; RGS4 inh: inconclusive; TDP1 block: 79µM*; GCN5L2 inh: -4%; BLM inh-1: -22%; APE1 inh-2: 14µM*; RECQ1 inh-2: 40µM*
